Compound activity deposited in PubChem BioAssay by National Center for Advancing Translational Sciences (NCATS).
Compounds with a hit are over-represented: about 9.3% of the library has one in this group of screens.
ELG1 genotoxic – inducers of genotoxicity in HEK293T ELG1-luciferase cells; Potency, µM (top dose mostly 46 µM), for the others: at the top dose activity change, positive = activation, hits mostly activators; 1.3% of 330,000 active; AID 504466; HEK293T ELG1-luciferase reporter, luminescence, 16 h; further: % of control where 0% means no effect; nearly all actives have a fitted effect of over 60% in size
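After overnight (16 hr) compound treatment at 37 °C, ELG1-luciferase HEK293T cells were lysed with ONE-Glo; luminescence quantified 30 min later at room temperature.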
Rab9 promoter act – activates the Rab9 promoter; 2.8% of 320,000 active; Potency, µM (doses to about 9.22 µM), for the others: at the top dose activation, negative = inhibition, actives largely listed as activators; Huh7 Rab9 promoter-luciferase reporter, luminescence, 24 h; further: % of control where 0% means no effect; nearly all actives have a fitted effect of over 60% in size
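Huh7 cells stably carrying Rab9 promoter–luciferase reporter, plated 1500 cells/well, compound added after 2 h and incubated 24 h at 37 °C; luciferase luminescence then read after 10 min with detection reagent.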
NPC1 promoter act – NPC1 promoter activation; Huh7 NPC1 promoter luciferase reporter, 24 h; Potency, µM (top dose mostly 9.22 µM), without a hit: at the top dose activation, most hits filed as activators; 2.4% of 320,000 active; further: % of control where 0% means no effect; nearly all actives have a fitted effect of over 60% in size
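NPC1 promoter–luciferase Huh7 cells; 24 h compound; luminescence.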
FLuc modulator – counter-screen for miR-21 project: firefly luciferase inhibitors or activators. P08659. purified FLuc, Km substrates, luminescence inhibition. Potency, µM (highest dose often 57.5 µM), for the others: at the highest dose activity change, negative = inhibition, usual class: inhibitors. 6.9% of 360,000 active;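 further: plate controls were vehicle for no effect and reference inhibitor for full effect; nearly all actives have a fitted effect of over 55% in size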
Target sequence (P08659 whole entry, looked up): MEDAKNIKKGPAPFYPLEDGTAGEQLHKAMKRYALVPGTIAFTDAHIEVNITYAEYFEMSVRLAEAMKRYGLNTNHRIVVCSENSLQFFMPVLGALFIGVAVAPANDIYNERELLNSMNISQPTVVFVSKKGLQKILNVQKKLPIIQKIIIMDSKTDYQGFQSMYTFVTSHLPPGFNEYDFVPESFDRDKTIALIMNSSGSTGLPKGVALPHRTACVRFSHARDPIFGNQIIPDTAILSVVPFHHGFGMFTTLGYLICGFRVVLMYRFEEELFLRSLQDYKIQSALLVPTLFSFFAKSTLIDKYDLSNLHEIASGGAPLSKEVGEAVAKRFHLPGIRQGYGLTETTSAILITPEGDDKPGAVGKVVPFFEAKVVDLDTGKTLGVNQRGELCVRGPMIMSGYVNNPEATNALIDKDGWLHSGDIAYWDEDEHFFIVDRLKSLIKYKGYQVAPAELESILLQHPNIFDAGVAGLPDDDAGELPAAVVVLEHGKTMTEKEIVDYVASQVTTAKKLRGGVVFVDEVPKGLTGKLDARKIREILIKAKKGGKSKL
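Purified P. pyralis luciferase (10nM final) with 10uM D-luciferin and 10uM ATP (Km levels) in 50mM Tris acetate pH 7.5, 10mM Mg acetate, 0.01% Tween-20, 0.05% BSA; qHTS 6-point titration, ~60 µM downward; luminescence read.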
SMN2 splice enh – enhancers of SMN2 splice variant expression; HEK293 SMN2-luciferase splicing reporter, luminescence, 30-36 h; Potency, µM (doses to about 46.1 µM), inactives show top-dose activity change, positive = activation, actives largely listed as activators; 2.8% of 210,000 active; AID 1458; further: % of control where 0% means no effect; nearly all actives have a fitted effect of over 55% in size
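HEK293 cells carry an SMN2 […]–luciferase reporter in which exon 7 inclusion puts luciferase in frame. Cells were plated 10-12 h before compound addition, then incubated 30-36 h at 37C. ONE-Glo luminescence was read; sodium butyrate at 4.5 mM final served as control.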
ELG1 DNA repair – inhibitors of ELG1-dependent DNA repair in HEK293T cells; 2.3% of 330,000 active; Potency, µM (doses to about 46.1 µM), for inactives: at the highest dose activity change, negative = inhibition, usual class: inhibitors; HEK293T ELG1-luciferase reporter, luminescence, 16 h; DNA damage induced by 5-fluorouridine; AID 504467; further: on the % scale 0 is the no-effect control and ±100 the full control effect; nearly all actives have a fitted effect of over 55% in size
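Luminescence from the luciferase reporter, measured 30 min after ONE-Glo reagent at room temperature, was the read-out. Beforehand, 2,000 cells per well were exposed for 16 hr at 37 °C to 5-fluorouridine together with compound or vehicle.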
* hit, by the source's call; u = inconclusive; x = not tested or not shown. The call rests on the fitted dose curve; in most records, active means well fitted curve in the direction sought with a large enough effect; inconclusive means small, poorly fitted or top-dose-only effect, or another doubt; inactive means no such curve, though single readings can be large; an effect the other way counts as inactive or inconclusive. Potency means the concentration at half of the fitted maximal effect.

SMILES | ELG1 genotoxic | Rab9 promoter act | NPC1 promoter act | FLuc modulator | SMN2 splice enh | ELG1 DNA repair
CN(CC(=O)Nc1ccc(Cl)c(Cl)c1)C(=O)CNC(=O)Cc1ccccc1 | 4% | -4% | -4% | -12% | x | 0%
Cc1c(Cl)cccc1NC(=O)c1cc(C2CC2)on1 | u | 3.5µM* | u | 19µM* | 9% | u
CC(C)(C)C1CCc2sc(C(=O)NNC(=O)CCl)cc2C1 (stereo unspecified) | u | -45% | -42% | 4.8µM* | -18% | u
Cc1sc(NC(=O)c2ccco2)c(C(c2ccc(F)cc2)N2CCN(C)CC2)c1C (stereo unspecified) | -4% | 3% | -6% | -10% | -1% | -1%
CCOC(=O)c1sc(=NC(=O)c2cccs2)n(C)c1C | u | u | 1% | 1.3µM* | 3.2µM* | u
COc1ccccc1/C=N/NC(=O)c1cc2c(ccc3ccccc32)o1 | -5% | 3% | 1% | 19µM* | x | -7%
COc1cc(/C=C(\C#N)C(=O)NCC2CCCO2)ccc1O (stereo unspecified) | 5% | -3% | -2% | -4% | 11% | 16%
COc1ccc(N(CC(=O)N/N=C/c2cccs2)S(=O)(=O)c2ccccc2)cc1 | -7% | 5% | -2% | -1% | 0% | -11%
Nc1c(-c2ccc(Cl)cc2)cnc2c(-c3ccccc3)cnn12 | 1.6µM* | 1.3µM* | 0.32µM* | 0.48µM* | x | u
NS(=O)(=O)c1ccc(NC(=O)c2ccccc2Cl)cc1 | -1% | -1% | -2% | -1% | -2% | 0%
Cn1c(=O)c2c3c(sc2n2c(SCC(N)=O)nnc12)CC(C(C)(C)C)CC3 (stereo unspecified) | -19% | -4% | -3% | u | u | 23µM*
Cn1cccc1/C=N/NC(=O)c1cccc(OC(F)(F)C(F)F)c1 | 12% | 16% | 17% | 21µM* | 24% | u
COCOc1ccccc1C(=O)/C=C/c1ccccc1 | x | x | x | x | -1% | x
CC(C)n1c(CN(C)c2ccccc2)nc2ccccc21 | -7% | -2% | -5% | -10% | x | -12%
CCCSc1nnc2n(-c3ccc(OC)cc3)c(=O)c3c4c(sc3n12)COC(C(C)C)C4 (stereo unspecified) | x | x | x | -1% | 5% | x
CCOC(=O)c1ccc(NC(=O)CSc2nc(-c3ccc(OC)cc3)cc(C(F)(F)F)c2C#N)cc1 | x | x | x | 5% | -2% | x
CC(=O)Nc1ccc2c(c1)nc(CCN1CCC(C)CC1)n2C | 3% | 10% | 2% | -1% | 3% | 4%
COC(=O)c1cc(-c2ccc3c(c2)OCO3)nc2ccccc12 | -6% | 1% | -10% | 17µM* | -23% | -19%
CCOC(=O)c1sc(=NC(=O)c2ccc(OC(C)C)cc2)n(C)c1C | 5% | 1% | -18% | -3% | -5% | 18%
CCOc1ccc(CCNC(=O)c2ccc3nc(N4CCOCC4)sc3c2)cc1OCC | -10% | -4% | -1% | 2% | x | 23µM*
Cn1c(=NC(=O)c2ccccc2[N+](=O)[O-])sc2cccc(F)c21 | u | 0.5µM* | 0.56µM* | 0.6µM* | x | u
O=C(COc1ccc2ccccc2c1)NC1=NCCS1 | 8% | u | 4.5µM* | 4.8µM* | 9% | 0%
COc1cc2[nH]c(=O)n(CCC(=O)N3CCc4ccccc4C3)c(=O)c2cc1OC | 3% | 3% | 0% | 0% | -1% | -4%
CCCC(=O)N1CCN(c2ccc(NC(=O)c3cc4ccccc4o3)cc2Cl)CC1 | -25% | -26% | -20% | u | -78% | 2.3µM*
CN1Cc2ccccc2N(CC(=O)NCc2ccccc2)C1=O | -1% | -1% | 2% | 1% | 19% | 9%
SMILES | ELG1 genotoxic | Rab9 promoter act | NPC1 promoter act | FLuc modulator | SMN2 splice enh | ELG1 DNA repair
c1ccc(-c2n[nH]c(-c3ccccn3)n2)cc1 | u | 3.5µM* | 2µM* | 12µM* | 11µM* | u
CC1=C(C(N)=O)C(c2cccnc2)n2nc(SCc3ccccc3Cl)nc2N1 (stereo unspecified) | 6% | -2% | -3% | -1% | -16% | 4%
Cc1ccc(-c2nc3ccccn3c2Nc2ccc3c(c2)OCO3)cc1 | x | x | x | u | -6% | x
Cc1ccc(-c2nc3ccc(Cl)cn3c2Nc2ccc3c(c2)OCCO3)o1 | x | x | x | -3% | 6% | x
Cc1ccc(C(=O)NCCOc2ccc(Cl)cc2)cc1 | u | 18% | u | 24µM* | x | u
COc1ccccc1S(=O)(=O)Cc1ccc(C(=O)N2CCN(c3ccc(C)cc3)C(C)C2)o1 (stereo unspecified) | -43% | -6% | -5% | 8% | -26% | 21µM*
C(#Cc1ccc2c(c1)COc1c3ccccc3nn1-2)c1ccccc1 | u | u | u | 12µM* | x | u
CCCCOc1ccc(/C=C2/Sc3ccccc3C2=O)cc1 | 8% | 28% | 3% | 3.4µM* | 16µM* | u
COc1ccc(/C=N/NC(=O)c2ccccc2OC)cc1COc1ccccc1[N+](=O)[O-] | -11% | 8% | 8% | -7% | x | 13µM*
COc1cc(OC)c(C(=O)NCC(c2cccs2)N(C)C)cc1OC (stereo unspecified) | 6% | -10% | -1% | -14% | 9% | 28%
Cc1ccc(NC(=O)C(C)Sc2nnc(C)n2C)cc1 (stereo unspecified) | 3% | -8% | 2% | u | x | 4%
Cc1cc(OCc2nc(-c3cccs3)no2)cc(C)c1Cl | 9% | 7% | 10% | u | -6% | u
CN(C)c1nc(NCc2ccccc2)nc(N/N=C/c2ccc3c(c2)OCO3)n1 | -2% | 0% | -6% | -12% | -16% | u
CCCNC(=O)c1c(N)n(-c2cc(OC)cc(OC)c2)c2nc3ccccc3nc12 | -21% | 0% | -1% | -1% | -8% | 18µM*
CCCN1Cc2cccc(C(=O)N3CCN(c4cc(Cl)ccc4C)CC3)c2C1=O | -8% | 0% | 1% | -2% | -4% | 21µM*
C/C(=N\N=C\c1ccc(N(C)C)cc1)c1cccc([N+](=O)[O-])c1 | u | 2.8µM* | 3.5µM* | 2.1µM* | 14µM* | u
O=C(O)c1cc(N/N=C/C(Cl)=C/c2ccccc2)ccc1Cl | u | u | u | 0.11µM* | 0.89µM* | u
Oc1ccc(Nc2nc(-c3ccccc3)nc3ccccc23)cc1 | -6% | -4% | 0% | u | x | u
COc1cc2cc(C#N)c(SCC(=O)N3CCOCC3)nc2cc1OC | 9% | 4% | 14% | -1% | 13µM* | -4%
COCC(C)n1c(C)cc(C(=O)Cn2nc(C(=O)O)c3ccccc3c2=O)c1C (stereo unspecified) | u | 23% | 0% | 7.6µM* | 2% | u
